CHX counter: affects cycloheximide protein synthesis inhibition readout, counter-screen. cell reporter, cycloheximide protein synthesis inhibition counterscreen. max response, %. 300,000 compounds, 12% hits; in the data active = max response mostly above about 13%, no sharp cut-off; inactive = mostly below about 14%; note: read at 38.3 µM for the half of the compounds with a filed dose; 0% is about no effect
Pf growth 96h: P. falciparum growth inhibition at 96 hour, primary screen for plastid delayed-death inhibitors; P. falciparum luciferase reporter growth, 96 h; Potency, µM (highest dose often 28.7 µM), without a hit: at the top dose activity change, negative = inhibition, actives largely listed as inhibitors; 320,000 compounds, 6.9% hits; note: potency is the fitted concentration of half-maximal effect; % is set by controls: 0 for no effect and ±100 for the full control effect
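Luminescence readout: decreased luciferase signal marks inhibited growth of reporter-expressing P. falciparum in infected red cells (2% hematocrit, 0.05% parasitemia final), exposed to compound two generations (96 h, 37 C, 5% CO2).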
Shiga toxin inh: inhibitors of Shiga toxin in Vero cells. 290,000 compounds, 9.2% hits. inhibition, % at 38.7 µM. Vero cells, Shiga toxin protein synthesis inhibition reporter; in the data active = inhibition mostly above about 28%, no sharp cut-off; inactive = mostly below about 43%; note: 0% is about no effect
Pf growth 48h: P. falciparum growth inhibition at 48 hours (one generation); AID 504832; P. falciparum luciferase growth in erythrocytes, 48 h; 310,000 compounds, 5.9% hits; Potency, µM (top dose mostly 28.7 µM), inactives show at the highest dose activity change, negative = inhibition, most hits filed as inhibitors; note: potency is the fitted concentration of half-maximal effect; % is set by controls: 0 for no effect and ±100 for the full control effect
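Compounds are pin-transferred into medium, infected erythrocytes (2% hematocrit, 0.1% parasitemia final) are added, and plates sit one parasite generation at 37 C in 5% CO2. Detection reagent is then added and luminescence measured.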
Marburg entry inh: blocks Marburg virus binding to or entry into cells | Potency, µM (series often up to 37.8 µM), inactives show at the highest dose activity change, negative = inhibition, hits mostly inhibitors | Marburg virus pseudotyped entry inhibition, cell reporter | 300,000 compounds, 1.8% hits; calls by dose curve; tested in HEK293 cells; note: potency is the fitted concentration of half-maximal effect; % is set by controls: 0 for no effect and ±100 for the full control effect
Lassa entry inh: inhibitors of Lassa virus binding or cell entry; Lassa virus pseudotype entry inhibition, cell reporter; Potency, µM (titrated, usually from 37.9 µM), for inactives: top-dose activity change, negative = inhibition, usual class: inhibitors; 300,000 compounds, 1.2% hits; calls by dose curve; tested in HEK293 cells; note: potency is the fitted concentration of half-maximal effect; % is set by controls: 0 for no effect and ±100 for the full control effect; nearly all actives have a fitted effect of over 50% in size
The depositor's hits bear a star; i = inactive; ? = inconclusive; . = not tested or not shown; [ ] = another dose, or the depositor's remark. Hits are enriched below; roughly 19% of the tested compounds scored in any of these assays. Unless noted, calls come from the whole dose curve; as a rule, active = well fitted inhibition curve with a large enough effect; inconclusive = small, poorly fitted or top-dose-only effect, or another doubt; inactive = no such curve, though single readings can be large or run the other way.

SMILES	CHX counter	Pf growth 96h	Shiga toxin inh	Pf growth 48h	Marburg entry inh	Lassa entry inh
O=C1NC(=S)S/C1=C/c1ccc(N2CCOCC2)o1	13	28%	30	9%	?	-10%
CCC(=O)Nc1cccc(Br)c1	1	?	1	13%	3%	2%
Cc1c(OC(C(=O)O)c2ccccc2)ccc2c1oc(=O)c1ccccc12 (stereo unspecified)	-1	?	-7	25%	.	.
CCOC(=O)N1CCN(C(=O)/C=C/c2ccc(OC)c(OC)c2)CC1	1	?	-10	-8%	.	.
O=[N+]([O-])c1cc(CN2CCCC2)c2cccnc2c1O	-4	?	-4	9.3µM*	-9%	-1%
CCOc1ccc(/C=N/NC(=O)c2ccccc2NC(=O)c2ccc(OC)cc2)cc1	60*	21%	45*	111%	2%	-22%
Cc1nc2ccccc2n1Cc1ccc(Br)cc1	.	.	.	.	?	-25%
CNc1nc(-c2ccc3c(c2)CCN3C(=O)c2ccccc2F)c(C)s1	18*	?	61*	?	?	-23%[46.1 µM]
CCc1cc(C(=O)NNC(=S)Nc2cccc(C)c2)cs1	28*	77%	66*	135%	21%	?
CCc1ccc(C(=O)NNc2ccc(C)c(Cl)c2)cc1	9.9*	51%	10	?	?	?
CCC(C)Nc1nnc(SCC(=O)c2c(N)n(C3CC3)c(=O)[nH]c2=O)s1 (stereo unspecified)	.	.	.	.	5%[46.1 µM]	10%[46.1 µM]
Cc1cc(OC(=O)N(C)C)nc(-c2ccc(C)c(Cl)c2)n1	15	?	39*	?	3%[46.1 µM]	28%
CCOC(=O)C1CCCN(C(=O)CN2C(=O)c3ccccc3C2=O)C1 (stereo unspecified)	-2	.	-3	8%	18%	3%
CCOc1cc(C(=O)NCc2ccc3c(c2)CCN3C(=O)c2ccc(F)cc2)cc(OCC)c1OCC	.	.	.	.	.	6%[46.1 µM]
CC(C)COC(=O)N(C)c1ccc(C(O)(C(F)(F)F)C(F)(F)F)cc1	8	?	33	?	5%	3.5µM*
Cc1c(N/C=C/C(=O)c2cccs2)c(=O)n(-c2ccccc2)n1C	-2	-17%	-10	?	2%	1%
Cc1sc(=NC(=O)c2ccco2)n(C)c1-c1ccc(F)cc1	44*	92%	126*	200%	?	?
CN1CCC(=O)N(C(CSc2ccc(Br)cc2)Cc2ccccc2)CC1 (stereo unspecified)	7	.	-13	.	.	.
C=CCn1c(N)c(C(=O)Nc2ccccc2)c2nc3ccccc3nc21	1	?	-13	?	?	2%
O=C(Nc1ccc(Cl)c(Cl)c1)c1csc(-c2ccccc2)n1	-2	17%	-4	3%	12%	13%
COc1cccc(NC(=O)c2ncn[nH]2)c1	5	8%	-6	13%	22%	3%
CCOC(=O)C1CCCN(C(=O)c2cn(CC)c3ccc(S(=O)(=O)N4CCCC4)cc3c2=O)C1 (stereo unspecified)	-3	.	-9	12µM*	3%	2%
COc1ccc2sc(NC(=O)CC(C)C)nc2c1	39*	?	94*	48%	-1%	10%
CC(C)c1cc(C(=O)N2CCN(C(c3ccccc3)c3ccccc3)CC2)no1	29*	.	32*	9.3µM*	-30%	?
Clc1ccc(-c2nnc(CSc3nnc(-c4cccs4)n3Cc3ccccc3)o2)cc1	-5	?	-18	?	?	?
SMILES	CHX counter	Pf growth 96h	Shiga toxin inh	Pf growth 48h	Marburg entry inh	Lassa entry inh
CC(=O)c1ccc(N2CCN(S(=O)(=O)c3cccc4nsnc34)CC2)cc1	-5	60%	-11	0%	13%[46.1 µM]	2%
Cc1ccccc1Nc1nc(N)nc(CCl)n1	34*	5.2µM*	52*	?	?	?
COc1cccc(NS(=O)(=O)NC(=O)c2c[nH]c3ccccc23)c1	45*	72%	53	12µM*	.	.
CCNc1nc(NC(C)C)nc(NC(C)(C)C)n1	9	?	3	3.3µM*	.	.
CC(C)CCn1cnc2c(cnn2-c2ccc(F)cc2)c1=O	36*	.	60*	112%	?	3%
C=CCn1cc(/C=N/Nc2nc3ccccc3[nH]2)c2ccccc21	40*	83%	74*	?	?	4.5µM*
CCC(=O)Oc1ccc(C(=O)Nc2ccc([N+](=O)[O-])cc2)cc1	40*	?	102*	38%	?	-14%[46.1 µM]
COc1ccc(C=NCCCN2CCOCC2)cc1	11	-19%	19	?	-5%	-1%
Oc1ccccc1/C=N/NC1=NCCCCC1	34*	27%	95*	65%	0%	?
COc1cc2c(cc1OC)-c1nnc(C)n1C1(CCCC1)C2	-4	-22%	-12	5%	-1%	1%
O=C(NC1CCCCCC1)c1ccc(N2CCCC2=O)cc1	21	201%	74*	168%	-3%	-2%
Cc1ccc(-n2c(Cn3ncc4ccccc4c3=O)n[nH]c2=S)cc1	-1	-12%	-8	20%	.	.
COc1ccc(NC(=S)N/N=C/c2cccn2Cc2ccc(F)cc2Cl)cc1	9	?	33	3.7µM*	?	?
CNC(=S)NNC(=O)c1sc2cc(C(F)(F)F)cnc2c1-c1cccnc1	-4	?	-11	?	11%[46.1 µM]	-15%[46.1 µM]
CCCCNC(=S)NNC(=O)c1csc(C)c1	8	45%	12	48%	3%	20%
Cc1cc(=O)oc2cc(OCCSc3nnc(-c4ccccc4)o3)ccc12	5	4%	-15	-29%	-32%	8%
COc1ccc(-c2c(C)nn3c(N4CCC(C(=O)NCCN(C)C)CC4)cc(C)nc23)cc1OC	-4	85%	-3	10µM*	21µM*	1%
CCC(=O)C1CCCN(C(=O)CCc2nnc(-c3ccc(C(C)=O)s3)o2)C1 (stereo unspecified)	40*	57%	98*	11%	.	.
CC(C)Nc1cc(C(C)(C)C)nc2c(-c3ccccc3)cnn12	55*	13µM*	151*	?	-21%	-7%
Cc1ccc2c(c1)cc(C(=O)Nc1ccc(F)cc1F)n2C	.	.	.	.	-7%[46.1 µM]	0%[46.1 µM]
O=C(Nc1nc2ccc(S(=O)(=O)N3CCCC3)cc2s1)c1ccccn1	38*	91%	60*	?	.	.
Cc1ccccc1-c1ccc(CN2CCN(C)C(CCO)C2)cc1 (stereo unspecified)	11*	?	19*	?	.	.
COc1cc(-c2nc3cnccn3c2Nc2ccc3c(c2)OCCO3)ccc1O	7	41%	15	?	?	0%

Bioassay records deposited in PubChem BioAssay by National Center for Advancing Translational Sciences (NCATS).
